Measurements as given in PubChem BioAssay (NCATS).
Several values for one entry are separate records, joined by “and”; a condition that tells them apart may be missing. Equal entries are not always repeated. Results filed as inconclusive are left out. Activity calls are given as the source filed them. The call rests on the fitted dose curve.

Assay: qHTS Assay for Lipid Storage Modulators (AID 1519); on activity change, negative = inhibition: on the % scale 0 is the no-effect control and ±100 the full control effect
Conditions: Drosophila S3 cells, BODIPY lipid droplet/cell ratio, laser cytometry, cells loaded with oleic acid
Excerpt: NIH Molecular Libraries Probe Production Centers Network [MLPCN]
NIH Chemical Genomics Center [NCGC]
Assay Submitter (PI): Beller, Mathias; Max-Planck-Institut fur Biophysikalische Chemie
NCGC Assay Overview: Storing lipids as a reservoir for energy or the anabolism of elementary metabolites is a common feature of probably all cells and is conserved from bacteria to humans. The universal cellular lipid storage organelle is the so-called lipid storage droplet (LD). Although ubiquitous, LDs share a simple structure composed of a hydrophobic core that harbors the storage lipids, which is shielded by a droplet-specific phospholipid monolayer to which proteins are attached. The current model of LD biogenesis involves an incorporation of the lipid core into the membrane leaflets of the endoplasmic reticulum (ER) followed by a subsequent budding-like maturation of a LD, which ultimately pinches off. Once released, LD volume can increase by localized lipogenesis or fusion of existing droplets. Storage lipids are re-mobilized enzymatically by lipase activity. Lipase regulation in the adipocyte is heavily studied and involves multiple components including catecholamine signaling, the LD-associated proteins Perilipin and comparative gene identification-58 (CGI-58) and at least two lipases named hormone sensitive lipase (HSL) and adipocyte triglyceride lipase (ATGL). LD regulation outside of the adipocyte is poorly understood and only few components are known. However, there is an urgent need to learn more about ectopic fat depots as mislocalized storage of lipids, for example in the liver or muscle, is an eminent health problem associated with insulin resistance or the metabolic syndrome. We developed a laser-scanning cytometer assay to enable 1,536-well screening and combined the results of the small molecules screen with an RNAi database based on lipid storage.
NCGC Assay Protocol Summary:
We dispensed 4 uL of cells at 1.25 x 10^6 cells/mL into LoBase Aurora COC 1,536-well plates (black walled, clear bottom) with a bottle-valve solenoid-based dispenser (Aurora) to obtain 5,000 cells/well. Triacsin C (Sigma-Aldrich T-4540), an inhibitor of long-chain fatty acyl CoA synthetase that blocks synthesis of triglycerides, was used as a positive control for lipid under-storage. A total of 23 nL of compound solution of different concentrations were transferred to the assay plates using a Kalypsys pin tool equipped with a 1,536-pin array containing 10-nL slotted pins (FP1S10, 0.457-mm diameter, 50.8 mm long; V&P Scientific). One microliter of oleic acid (400 uM) was added, and the plate was lidded with stainless steel rubber gasket lined lids containing pinholes. […] Fluorescence was detected by excitation of the fluorophores with a 488-nm laser on an Acumen Explorer (TTP Lab Tech). The total intensity in channel 1 (500-530 nm) reflected lipid droplet accumulation. […] The ratio of the total intensity in PMT channel 1 over total intensity of channel 3 was also calculated. Percent activity was computed relative to an internal control (100% inhibited lipid droplet deposition due to the presence of 20 uM Triacsin C), which was added to 32 wells/plate.

[1] = measured here: cell count channel max response
[2] = measured here: lipid channel max response

CCO/C([O-])=N/c1c[n+](N2CCOCC2)no1
activity change, negative = inhibition (at 25.7 µM (top of the series)): -2.6% (inactive) | activity change, negative = inhibition (at 57.5 µM (top of the series)): 9.19% (inactive) and 0.351% (inactive) | max response [1]: -1.78% and -5.37% and -2.1% | max response [2]: -4.32% and 6.3% and -2.43%

CN(C)CC/C=C1\c2ccccc2COc2ccccc21
activity change, negative = inhibition (at 25.7 µM (top of the series)): 1.34% (inactive) | activity change, negative = inhibition (at 57.5 µM (top of the series)): 2.32% (inactive) | max response [1]: -10.6% and 12% | max response [2]: -7.69% and 14%

CCCOc1ccccc1-c1nc2n[nH]nc2c(=O)[nH]1
activity change, negative = inhibition (at 25.7 µM (top of the series)): -0.67% (inactive) | activity change, negative = inhibition (at 57.5 µM (top of the series)): 9.88% (inactive) and -1.66% (inactive) | max response [1]: 4.38% and 27.6% and 39.3% | max response [2]: 5.08% and 45.2% and 35.5%

CC(=O)Oc1cc(C(C)C)c(OCCN(C)C)cc1C
activity change, negative = inhibition (at 25.7 µM (top of the series)): -0.785% (inactive) | max response [1]: -9.94% | max response [2]: -5.49%

CCN(CC)CC(=O)Nc1c(C)cccc1C
activity change, negative = inhibition (at 25.7 µM (top of the series)): 0.593% (inactive) | activity change, negative = inhibition (at 57.5 µM (top of the series)): 2.9% (inactive) | max response [1]: -1.17% and 18.4% | max response [2]: 2.13% and 21.4%

CN(C)CCCN1c2ccccc2Sc2ccc(C(F)(F)F)cc21
activity change, negative = inhibition (at 25.7 µM (top of the series)): -1.52% (inactive) | activity change, negative = inhibition (at 57.5 µM (top of the series)): 3.48% (inactive) | max response [1]: -5.7% and 9.08% | max response [2]: -9.54% and 14.3%

Fc1ccc(C(c2ccc(F)cc2)N2CCN(C/C=C/c3ccccc3)CC2)cc1
activity change, negative = inhibition (at 57.5 µM (top of the series)): -1.34% (inactive) | max response [1]: 15.3% | max response [2]: 15.1%

CCCCCN(CCCCC)C(=O)C(CCC(=O)O)NC(=O)c1ccc(Cl)c(Cl)c1 (stereo unspecified)
activity change, negative = inhibition (at 57.5 µM (top of the series)): 2.8% (inactive) | max response [1]: -5.79% | max response [2]: -4.23%

CCCN(CCC)C(=O)C(CCC(=O)O)NC(=O)c1ccccc1 (stereo unspecified)
activity change, negative = inhibition (at 57.5 µM (top of the series)): 2.72% (inactive) | max response [1]: 19.5% | max response [2]: 23.3%

C=CCc1ccccc1OCC(O)CNC(C)C (stereo unspecified)
activity change, negative = inhibition (at 57.5 µM (top of the series)): 0.138% (inactive) | max response [1]: 11.7% | max response [2]: 12.4%

COCCc1ccc(OCC(O)CNC(C)C)cc1 (stereo unspecified)
activity change, negative = inhibition (at 57.5 µM (top of the series)): 2.43% (inactive) | max response [1]: -17.2% | max response [2]: -15.7%

CCN1CCc2nc(N)oc2CC1
activity change, negative = inhibition (at 57.5 µM (top of the series)): 0.659% (inactive) | max response [1]: -8.22% | max response [2]: -7.55%
